High-throughput results: PubChem BioAssay, National Center for Advancing Translational Sciences (NCATS)
CHX counter – Cycloheximide Counterscreen for Small Molecule Inhibitors of Shiga Toxin; 300,000 tested, 12% active; cell reporter, cycloheximide protein synthesis inhibition counterscreen; max response, %; in the data active = max response mostly above about 13%, no sharp cut-off; inactive = mostly below about 14%; also: read at 38.3 µM for the half of the compounds with a filed dose; 0% is about no effect
Pf growth 96h – Primary qHTS for delayed death inhibitors of the malarial parasite plastid, 96 hour incubation; P. falciparum luciferase reporter growth, 96 h; Potency, µM (top dose mostly 28.7 µM), without a hit: at the top dose activity change, negative = inhibition, usual class: inhibitors; 320,000 tested, 6.9% active; AID 504834, 2011; also: potency is read from the fitted curve at half-maximal effect; % is scaled to controls: 0 for no effect and ±100 for the full control effect
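Erythrocytes infected with luciferase-expressing P. falciparum were dispensed at 2% hematocrit and 0.05% parasitemia (final), then incubated with compounds 96 hours at 37 C in 5% CO2. Luminescence after detection reagent addition reported growth.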
AMA1-RON2 inh – qHTS for Inhibitors of AMA1-RON; Towards Development of Antimalarial Drug Lead: Primary Screen | Plasmodium falciparum AMA1 (3D7) - RON2 peptide interaction | AlphaScreen AMA1-biotinylated RON2 peptide binding | Potency, µM (series often up to 58.2 µM), for inactives: top-dose activity change, negative = inhibition, usual class: inhibitors | 360,000 tested, 0.2% active | AID 720542, 2013;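 also: potency is read from the fitted curve at half-maximal effect; 0% = vehicle wells and -100% = peptide control; nearly all actives have a fitted effect of over 45% in size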
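AMA1 (3D7) with his tag at 25 nM final met compounds first, then biotinylated RON2 peptide at 25 nM; detection used donor plus acceptor beads, 10 µg/mL apiece, read by AlphaScreen after 30 min at room temperature.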
HCV inh – qHTS Assay for Inhibitors of Hepatitis C Virus (HCV). Huh7.5.1 HCVcc-Cre infection, luciferase reporter, 44 h. Potency, µM (series often up to 41.8 µM), for inactives: top-dose activity change, negative = inhibition, most hits filed as inhibitors. 340,000 tested, 3.4% active. AID 651820, 2012; also: potency is read from the fitted curve at half-maximal effect; % is scaled to controls: 0 for no effect and ±100 for the full control effect
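Infectious HCV cell culture screen: compound-treated cells (1,000/well, pre-plated 4 h) are infected with HCVcc-Cre at roughly 0.5 moi and grown 44 h. Infection is quantified by luciferase signal after 15 min substrate incubation at room temperature.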
Pf growth 48h – Primary qHTS for delayed death inhibitors of the malarial parasite plastid, 48 hour incubation | P. falciparum luciferase growth in erythrocytes, 48 h | Potency, µM (top dose mostly 28.7 µM), for the others: top-dose activity change, negative = inhibition, hits mostly inhibitors | 310,000 tested, 5.9% active | AID 504832, 2011; also: potency is read from the fitted curve at half-maximal effect; % is scaled to controls: 0 for no effect and ±100 for the full control effect
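First compound was added to culture medium, then infected red cells at 0.1% parasitemia and 2% hematocrit (final). After incubation at 37 C under 5% CO2, luciferase detection reagent was dispensed and light output recorded.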
Shiga inhibitor – A qHTS for Small Molecule Inhibitors of Shiga Toxin. AID 2315, 2010. 290,000 tested, 9.2% active. Vero cells, Shiga toxin protein synthesis inhibition reporter. inhibition, % at 38.7 µM; in the data active = inhibition mostly above about 28%, no sharp cut-off; inactive = mostly below about 43%; also: 0% is about no effect
The depositor's hits bear a star; ? = inconclusive; · = no result given; + = active, no number. This is a sample that favours compounds with a hit; in the whole collection about 21% have one here. Unless noted, calls follow the shape of the dose curve; as a rule, active = well fitted curve in the direction sought with a large enough effect; inconclusive = small, poorly fitted or top-dose-only effect, or another doubt; inactive = no such curve, though single readings can be large; an effect the other way counts as inactive or inconclusive.

SMILES | CHX counter | Pf growth 96h | AMA1-RON2 inh | HCV inh | Pf growth 48h | Shiga inhibitor
Cc1sc(NC(=O)/C=C/c2ccc(C(C)C)cc2)c(C#N)c1C | -1 | 45% | -6% | -28% | 4% | -6
O=C(C(=C1N(Cc2ccc(Cl)nc2)CCN1Cc1ccc(Cl)nc1)[N+](=O)[O-])C(Cl)Cl | 8 | -1% | -2% | -5% | · | -8
COc1ccc(-n2c(SCC(=O)O)nc3sc4c(c3c2=O)CCC4)cc1 | -3 | ? | -21% | 3% | -4% | 19
O=C(c1ccc2nsnc2c1)N1CCN(c2ccc([N+](=O)[O-])cc2)CC1 | 6 | ? | -6% | ? | -22% | -7
CC12CCC3c4ccc(O)cc4CCC3C1CCC2O (stereo unspecified) | -4 | · | · | · | · | 14
Cc1ccc2c(c1)c1nnc(SCC(=O)NC3CC3)nc1n2C | -7 | ? | · | · | -3% | -10
COc1ccc(C=NCCCN2CCOCC2)cc1 | 11 | -19% | 5% | 11% | ? | 19
FC(F)Sc1ccc(NC2=NCCCCC2)cc1 | -1 | 30% | 12% | -8% | 14% | 3
COc1cc(C(=O)N2CCCC(c3cc(C(=O)NCc4ccc(F)cc4)no3)C2)cc(OC)c1C (stereo unspecified) | · | · | -14% | · | · | ·
Cc1c(N/N=C(\C#N)C(=O)c2ccccc2)c(=O)n(-c2ccccc2)n1C | -1 | ? | -10% | 10µM* | 1.7µM* | -3
COc1ccc(-n2nc3c(N4CCCC(C(=O)NCc5ccccc5C)C4)nnc(C)c3c2C)cc1 (stereo unspecified) | · | 2.1µM* | · | · | 12µM* | ·
C/C(=N/N=C(/N)SCc1ccccc1)C(C)(C)C | 27* | -14% | -3% | 8% | 27% | 37
O=C(c1cc(S(=O)(=O)N2CCCCC2)ccc1F)N1CCCCC1 | -2 | ? | 3% | 10% | 2.3µM* | -13
Cc1ccc(NCc2cccc(B(O)O)c2)cc1 | · | · | 7% | -61% | · | ·
CCCCN(CCCC)CCNC(=O)c1cn(CC)c2ccc(S(=O)(=O)N3CCc4ccccc4C3)cc2c1=O | -4 | -10% | -2% | ? | ? | 1
CC(C)Cn1c(SCC(=O)NC(=O)NC2CCCC2)nc2ccccc21 | -2 | -5% | 6% | 11µM* | ? | -19
Cc1cc(C)cc(-n2c(C)cc(C(=S)N3CCOCC3)c2C)c1 | 2 | 42% | -24% | 13% | 12µM* | 9
C/C(=N\NC(=O)c1c(Cl)cnn1C)c1ccc(NC(=O)c2ccc(Br)o2)cc1 | 40* | ? | 75% | -21% | -9% | 57*
Cc1cccc(NC(=O)CN2C(=O)S/C(=C\c3ccccn3)C2=O)c1 | -3 | 4.1µM* | 12% | -20% | -17% | -6
O=C(/C=C/c1ccco1)NCc1ccc(F)cc1 | 19* | ? | -5% | -1% | 55% | 20
O=C1c2ccccc2C(=O)C1c1ccc(O)cc1 | 28* | ? | 15% | ? | 30% | 70*
COC(=O)Cc1[nH]n(-c2ccccc2)c(=O)c1C(C)=Nc1ccccc1 | 5 | 10% | -21% | 1% | 39% | 15
CC(C)NS(=O)(=O)c1ccc(OCC(=O)Nc2ccc(F)cc2F)cc1 | -2 | -32% | -5% | · | · | -13
O=C(COc1ccc2c(c1)OCO2)Nc1ccccc1C(F)(F)F | 31* | ? | -30% | 12% | 22% | 87*
Cc1cc(C(=O)CCC(=O)NCc2ccccc2F)c(C)s1 | · | 41% | -11% | -6% | 4% | ·
SMILES | CHX counter | Pf growth 96h | AMA1-RON2 inh | HCV inh | Pf growth 48h | Shiga inhibitor
C#CCOCCOCCOCCNc1nc(N2CCN(C(=O)[C@H](Cc3cc4ccccc4[nH]3)n3cc([C@@H](N)CC(C)C)nn3)CC2)nc(N2CCN(C(=O)[C@H](Cc3cc4ccccc4[nH]3)n3cc([C@@H](N)CC(C)C)nn3)CC2)n1 | 1 | 4.1µM* | -24% | 12% | 2.6µM* | 20
CCC(C)c1ccc(NC(=O)NCc2cccnc2)cc1 (stereo unspecified) | 26* | 18% | 5% | 10% | -7% | 14
O=C(N/N=C/c1cccc(NC(=O)c2ccc(Cl)cc2)c1)c1ccc(O)cc1 | 60* | ? | 7% | ? | 138% | 85*
Cc1ncc([N+](=O)[O-])n1CC(C)O (stereo unspecified) | -5 | -9% | 11% | 2.8µM* | -3% | -5
CC(C)C[C@H]1CN(CCCC[C@@H]2CNC(=O)C(=O)N2CC2CCCCC2)C(=O)C(=O)N1CCc1ccc(O)cc1 | · | · | 4% | · | · | ·
COc1ccc(NC(=O)CSc2ncccn2)cc1S(=O)(=O)N1CCCCC1 | · | ? | 0% | 1% | ? | ·
COc1ccc(Br)c(/C=N/NC(=O)COc2ccc(-c3ccccc3)cc2)c1 | -1 | -18% | -4% | 7.9µM* | ? | 7
O=C(Nc1cccc(NC(=O)c2ccc(F)cc2)c1)c1ccc(F)cc1 | -3 | 22% | -6% | -17% | -2% | -4
Cc1ccc(CN2C(=O)CCC2C(=O)NCCN(CC(C)C)CC(C)C)cc1 (stereo unspecified) | 26* | ? | 9% | -23% | ? | 35
C[C@@H]1CN([C@H](C)CO)S(=O)(=O)c2ccc(Br)cc2O[C@@H]1CN(C)C(=O)NC1CCCC1 | · | · | -6% | · | · | ·
CCOc1ccc(-c2cc(C(=O)NC3CCCCC3)[nH]n2)c(C)c1 | · | · | 4% | · | · | ·
O=C(Cc1nc2ccccc2[nH]1)N/N=C/c1ccccc1 | 3 | -26% | 60% | 11% | 22% | 2
O=C(Nc1ccc2ccccc2c1)c1ccc(NS(=O)(=O)c2ccc(Br)s2)cc1 | 36* | 66% | -4% | -3% | 32% | 46*
Cc1cccc(C(=O)Nc2ccc(C(=O)c3ccncc3)cc2)c1 | · | · | -13% | · | · | ·
O=C(NCc1cc([N+](=O)[O-])ccc1O)c1cccnc1Sc1ccccc1Cl | -7 | ? | 0% | -1% | ? | -24
CCN(CC(=O)Nc1ccccc1OC)C(=O)c1cc(S(=O)(=O)N2CCCCCC2)ccc1OC | · | 5.2µM* | 25% | ? | ? | ·
O=C(Cc1ccccc1)N1CCC(c2ccccc2)C1 (stereo unspecified) | 28* | -19% | 6% | 16% | 186% | 80*
O=C(COc1ccc(S(=O)(=O)N2CCOCC2)cc1)NCCc1ccc(Cl)cc1 | · | · | 6% | · | · | ·
